Source: PubChem
Sampled rows, rich in hits. Any-hit rate of the full collection: about 4.1%.
hgDAF12 agonist – activates the H. glycines DAF-12 receptor ligand-binding domain | HEK293 GAL4-hgDAF12 UAS-luciferase reporter, agonist luminescence; normalized to butyrate control | activation, % at 6.8 µM | AID 687014 | actives 1.8% (n = 370,000);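 active means activation above a cutoff set at the mean of all screened compounds plus 3 SD, cut at about 10% in these data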
hcDAF12 agonist – activators of H. contortus DAF-12 nuclear receptor | actives 1.4% (n = 370,000) | activation, % at 6.8 µM | HEK293 hcDAF-12 lit1-tk-luc reporter, luminescence; 0% DMSO, 100% Δ7-dafachronic acid;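 active means activation above the mean of all tested compounds plus 3 SD, cut at about 5.5% in these data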
DAX1 inh-1 – inhibits human nuclear receptor DAX1; HEK293 Gal4-DAX1 luciferase reporter, luminescence; inhibition, % at 6.75 µM; actives 0.99% (n = 340,000); AID 504766;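 active means inhibition above the mean over all tested compounds plus 3 SD, cut at about 4.2% in these data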;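 further: inhibition shows as a rise in luminescence from relieved DAX1 repression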
Target sequence (P51843 207-470 limits assumed): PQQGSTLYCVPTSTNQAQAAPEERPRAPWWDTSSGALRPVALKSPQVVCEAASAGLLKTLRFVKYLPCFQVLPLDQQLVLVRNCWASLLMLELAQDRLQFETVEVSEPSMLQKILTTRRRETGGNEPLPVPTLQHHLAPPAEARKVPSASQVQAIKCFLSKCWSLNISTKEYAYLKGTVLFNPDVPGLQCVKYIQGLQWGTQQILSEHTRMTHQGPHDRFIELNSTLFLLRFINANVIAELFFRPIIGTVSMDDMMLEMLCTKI
DAX1 inh-2 – inhibitors of DAX1 repression of SF-1 activated StAR promoter; HEK293T StAR-luciferase reporter, SF-1/DAX-1 repression relief; inhibition, % at 6.8 µM; actives 1.1% (n = 370,000); AID 652010;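 active means inhibition above the mean over all tested compounds plus 3 SD, cut at about 3.6% in these data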;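 further: higher inhibition means more luminescence from relief of DAX-1 repression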
ssDAF-12 act – activates DAF-12 receptor from parasite S. stercoralis; actives 1% (n = 370,000); HEK293 ssDAF-12/GRIP1 lit1-tk-luc reporter, luminescence; % of 3 µM dafachronic acid response; activation, % at 6.8 µM; AID 652126;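 active means activation above the mean over all tested compounds plus 3 SD, cut at about 0.9% in these data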
DAX1 conf – confirmation of human DAX1 (NR0B1) inhibitors | HEK293T StAR-promoter luciferase reporter, SF-1/DAX-1 repression | actives 87% (n = 2,400) | inhibition, % at 6.8 µM | shares compounds with DAX1 inh-2;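 active means inhibition above the average of every tested compound plus 3 SD, cut at about 3.8% in these data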;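 further: active compounds raise luminescence by relieving repression of the StAR reporter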
SF1 AF2mut Luc – nonselective inhibitor or artifact in SF-1 mutant DAX1 counter-screen. shares compounds with DAX1 inh-2. actives 78% (n = 2,400). inhibition, % at 6.8 µM. AID 652136. HEK293 StAR-luciferase, SF-1 AF2 mutant, luminescence;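 active means inhibition above the mean of all tested compounds plus 3 SD, cut at about 3% in these data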
LXR ag – activates human LXR-beta, counter-screen for hcDAF-12 agonists; AID 743027; shares compounds with hcDAF12 agonist; activation, % at 6.8 µM; HEK293 Gal4-LXR tk-luc reporter, luminescence, 24 h; normalized: DMSO 0%, positive control 100%; 3,400 tested, under 10 active;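 active means mean percent activation of the reporter above a cutoff set as the average over tested compounds plus their standard deviation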
Target sequence (P55055 whole entry, looked up, the tested form may be a part): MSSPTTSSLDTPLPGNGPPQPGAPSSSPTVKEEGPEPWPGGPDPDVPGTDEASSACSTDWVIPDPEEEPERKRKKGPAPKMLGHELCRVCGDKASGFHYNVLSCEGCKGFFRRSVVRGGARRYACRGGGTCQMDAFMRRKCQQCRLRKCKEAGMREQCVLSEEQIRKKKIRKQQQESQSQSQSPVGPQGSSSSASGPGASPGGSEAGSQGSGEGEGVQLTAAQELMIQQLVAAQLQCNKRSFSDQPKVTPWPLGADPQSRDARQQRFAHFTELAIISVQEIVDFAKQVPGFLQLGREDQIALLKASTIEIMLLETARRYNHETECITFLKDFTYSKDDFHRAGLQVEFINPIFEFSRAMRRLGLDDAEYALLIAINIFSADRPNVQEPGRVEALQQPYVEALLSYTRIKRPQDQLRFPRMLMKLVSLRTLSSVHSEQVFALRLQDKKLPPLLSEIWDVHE
hcDAF12 ag – confirmation of H. contortus DAF-12 agonists; shares compounds with hcDAF12 agonist; HEK293 hcDAF-12 lit1-tk-luc reporter, luminescence; % of Δ7-dafachronic acid response; activation, % at 6.8 µM; actives 61% (n = 3,400);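 active means mean activation across triplicate tests above the threshold derived from the earlier primary screen, cut at about 5.5% in these data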
hgDAF12 conf – confirmation of H. glycines DAF-12 agonists; shares compounds with hgDAF12 agonist; HEK293 GAL4-hgDAF12 luciferase reporter, agonist mode; percent of butyrate response; activation, % at 6.8 µM; actives 80% (n = 3,300); AID 743050;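 active means mean activation over triplicate wells above the hit cutoff derived from the earlier primary screen, cut at about 11% in these data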
LXRb DAF12 ctr – LXR-beta agonism as DAF-12 counter-screen | 3,300 tested, under 10 active | HEK293 Gal4-LXR luciferase reporter, 24 h | AID 743051 | activation, % at 6.8 µM | shares compounds with hgDAF12 agonist;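 active means mean activation of the triplicate above a set limit carried over from the primary screen, none filed active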
Large screens that a line does not name were inactive (follow-up assays come after a bar, where shown).

Nc1[nH]n(-c2ccccc2)c(=O)c1N=Nc1ccc(F)cc1	none (no result: DAX1 inh-1)
COc1ccc(CNC(=O)C2CCCN2C(=O)Nc2cccc(Cl)c2)cc1 (stereo unspecified)	none
CC1CN(CC(=O)NN=C(c2ccccc2)c2ccccc2)CC(C)O1 (stereo unspecified)	none
CCOc1ccc(-c2nnc(-c3cccs3)o2)cc1	hgDAF12 agonist 16, hcDAF12 agonist 7.4, DAX1 inh-2 4.9 | DAX1 conf 13 | SF1 AF2mut Luc 4.6 | LXR ag inactive | hcDAF12 ag 7.8 | hgDAF12 conf 15 | LXRb DAF12 ctr inactive
Cn1c(CCc2ccc(N)cc2)nc2ccccc21	hgDAF12 agonist 15.2, DAX1 inh-2 6.1 | DAX1 conf 9.5 | SF1 AF2mut Luc 5.0 | hgDAF12 conf 14.5 | LXRb DAF12 ctr inactive
CS(=O)(=O)c1nc(-c2ccc(Br)cc2)cs1	none (no result: DAX1 inh-1, DAX1 inh-2)
CCOC(=O)C(=O)Nc1ccc2c(c1)OCO2	none
CSc1nnc(-c2ccccc2)c(-c2ccccc2)n1	none
O=C(Nc1ccc2c(c1)OCO2)c1cnc(Cl)c(Cl)c1	hgDAF12 agonist 20.7, hcDAF12 agonist 6.3, DAX1 inh-2 5.6, ssDAF-12 act 1.8 | DAX1 conf 8.1 | SF1 AF2mut Luc 6.5 | hgDAF12 conf 16.4 | LXRb DAF12 ctr inactive
C/C(=N\NC(=O)c1cccs1)c1ccc(C(=O)O)s1	hgDAF12 agonist 14.9, hcDAF12 agonist 7.0, DAX1 inh-2 8.0 | DAX1 conf inactive | SF1 AF2mut Luc inactive | LXR ag inactive | hcDAF12 ag inactive | hgDAF12 conf inactive | LXRb DAF12 ctr inactive
CN(CC(=O)Nc1cc(Cl)ccc1C#N)C1CCS(=O)(=O)C1 (stereo unspecified)	none
COc1cc(-c2cc3nc4ccccc4n3c(N)c2C#N)cc(OC)c1OC	none
CC1(C)CC2CC(C)(CN2C(=O)COC(=O)c2cccnc2Cl)C1 (stereo unspecified)	none
CCCCn1c(N)c(N(Cc2ccccc2OC)C(=O)CCSC)c(=O)[nH]c1=O	none
COCCNc1nc(-c2cc3ccccc3o2)cs1	hgDAF12 agonist 15.9, hcDAF12 agonist 8.7, DAX1 inh-2 6.7 | DAX1 conf 9.9 | SF1 AF2mut Luc 7.2 | LXR ag inactive | hcDAF12 ag 7.5 | hgDAF12 conf 18.3 | LXRb DAF12 ctr inactive
CCCCSc1ncnc2c1ncn2C1CCCCO1 (stereo unspecified)	hgDAF12 agonist 16.7, DAX1 inh-1 5.9, DAX1 inh-2 5.4 | DAX1 conf 10.7 | SF1 AF2mut Luc 6.0 | hgDAF12 conf 16.2 | LXRb DAF12 ctr inactive
CC(C)(C)c1ccc(-c2nnc(N)s2)cc1	hgDAF12 agonist 17, DAX1 inh-2 5.0 | DAX1 conf 11 | SF1 AF2mut Luc 7.0 | hgDAF12 conf 12 | LXRb DAF12 ctr inactive
C=CCN1[C@@H](CC(C)C)COc2cccc(N3CCCC3)c2S1(=O)=O	none (no result: DAX1 inh-1)
CC(=O)c1sc(NC(=O)c2ccc(C(C)(C)C)cc2)nc1C	hgDAF12 agonist 13, hcDAF12 agonist 6.2, DAX1 inh-2 7.6 | DAX1 conf 14 | SF1 AF2mut Luc 9.6 | hgDAF12 conf 19 | LXRb DAF12 ctr inactive
COc1cc(Cl)ccc1OCc1cc(C(=O)N2CCCC(OC)C2)no1 (stereo unspecified)	hgDAF12 agonist 18.5, DAX1 inh-2 8.1 | DAX1 conf 6.6 | SF1 AF2mut Luc 4.1 | hgDAF12 conf 17.4 | LXRb DAF12 ctr inactive
Nc1ccc2c(c1)C(=O)c1ccccc1C2=O	hgDAF12 agonist 17, hcDAF12 agonist 7.3, DAX1 inh-2 10 | DAX1 conf 7.2 | SF1 AF2mut Luc 5.0 | LXR ag inactive | hcDAF12 ag inactive | hgDAF12 conf 18 | LXRb DAF12 ctr inactive
Cc1cc(C(=O)Nc2ccc(Br)cn2)sc1C	hgDAF12 agonist 14.0, hcDAF12 agonist 5.8, DAX1 inh-2 6.3 | DAX1 conf 12.9 | SF1 AF2mut Luc 8.6 | hgDAF12 conf 17.8 | LXRb DAF12 ctr inactive
O=C(CSc1ncn(-c2ccccc2)n1)Nc1ccc2c(c1)OCCO2	none
CCCCC(=O)c1ccc(O)cc1	none
Cn1c(C(=O)Nc2ccc3c(c2)OCO3)cc2sccc21	hgDAF12 agonist 16.6, hcDAF12 agonist 13.7, DAX1 inh-1 4.8, DAX1 inh-2 5.5, ssDAF-12 act 2.5 | DAX1 conf 11.1 | SF1 AF2mut Luc 7.0 | LXR ag inactive | hcDAF12 ag 16.3 | hgDAF12 conf 18.7 | LXRb DAF12 ctr inactive
COc1ccc(Nc2nc(C)c(C(C)=O)s2)cc1	hgDAF12 agonist 17, DAX1 inh-2 4.9 (no result: DAX1 inh-1) | DAX1 conf 5.1 | SF1 AF2mut Luc 4.6 | hgDAF12 conf inactive | LXRb DAF12 ctr inactive
O=C(Cc1c[nH]c2ccccc12)Nc1ccc(Nc2cccnc2)c(-c2cc(F)cc(F)c2)c1	none (no result: DAX1 inh-1)
c1csc(-c2nnc(-c3ccc(N4CCOCC4)cc3)o2)c1	hgDAF12 agonist 15, hcDAF12 agonist 5.8, DAX1 inh-2 5.1 | DAX1 conf 14 | SF1 AF2mut Luc 6.2 | hgDAF12 conf 19 | LXRb DAF12 ctr inactive
Cc1ccc(C)n1NC(=O)c1ccccc1[N+](=O)[O-]	none
O=C(/C=C\Nc1ccccc1Br)c1ccc2c(c1)OCO2	hgDAF12 agonist 16.6, hcDAF12 agonist 9.4, DAX1 inh-2 5.3 | DAX1 conf 9.6 | SF1 AF2mut Luc inactive | LXR ag inactive | hcDAF12 ag 16.7 | hgDAF12 conf 15.8 | LXRb DAF12 ctr inactive
N/C(Cc1ccccc1)=N\OC(=O)c1cccc2ccccc12	none
COc1ccc(N(C(=O)c2cnccn2)C(C(=O)NCc2ccccc2)c2ccc(O)cc2)cc1 (stereo unspecified)	none
